L3MBTL1 block = blocks human L3MBTL1. Q9Y468. AlphaScreen L3MBTL1–H3K9me1 peptide binding. Potency, µM (titrated, usually from 57.1 µM), for inactives: at the highest dose activity, negative = inhibition, hits mostly inhibitors. 230,000 tested, 0.66% active. AID 485360; also: % is scaled to controls: 0 for no effect and ±100 for the full control effect; nearly all actives have a fitted effect of over 60% in size
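AlphaScreen assay: L3MBTL1 (50 nM final) was preincubated 30 min at room temperature with biotinylated H3(1-15)K9me1 peptide (75 nM final), then 30 min with library compounds; streptavidin donor and nickel chelate acceptor beads (10 ug/mL final) added, 30 min dark.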
Sfp inh = blocks B. subtilis Sfp PPTase activity; Biochemical Sfp PPTase activity, qHTS; Potency, µM, for the others: largest response in the series, negative = inhibition, most hits filed as inhibitors; 310,000 tested, 3.5% active;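 also: the enzyme is Sfp with the accession as filed and its product quenches rhodamine fluorescence; 0% = enzyme reaction without inhibitor and -100% = no enzyme wells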
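Sfp 15 nM + cpd, 15 min RT; start w/ rhodamine-CoA 5 uM, BHQ-2-YbbR 12.5 uM (final); 50 mM Hepes pH 7.6, 10 mM MgCl2, 0.01% NP-40, 0.01% BSA; read 525/598 nm at 0 and 30 min.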
BAZ2B block = blocks human BAZ2B; Q9UIF8; AlphaScreen BAZ2B-H3K14Ac peptide displacement; Potency, µM (top dose mostly 114 µM), for the others: at the highest dose activity change, negative = inhibition, usual class: inhibitors; 360,000 tested, 4.4% active; also: % is scaled to controls: 0 for no effect and ±100 for the full control effect; nearly all actives have a fitted effect of over 60% in size
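Multi-concentration screen (max 110 uM) measuring displacement of acetylated histone H3 peptide from BAZ2B by AlphaScreen, using 50 nM protein, 50 nM peptide and 10 ug/mL streptavidin donor plus Ni-chelate acceptor beads.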
HP1b chromo inh = inhibitors of HP1-beta chromodomain binding to methylated histone tails; Potency, µM (titrated, usually from 114 µM), for inactives: at the top dose activity change, negative = inhibition, hits mostly inhibitors; 390,000 tested, 0.56% active; AID 540317; AlphaScreen HP1-beta / biotin-H3K9me3 peptide binding; P83916; also: nearly all actives have a fitted effect of over 70% in size
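Compound inhibition of the preformed complex between 50 nM HP1-beta and 50 nM biotinylated H3K9me3 peptide was read by AlphaScreen. Buffer was PBS pH 7.4 with 0.01% Tween-20. Incubations ran 30 min at room temperature, with 10 ug/mL donor/acceptor beads.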
JMJD2A Tudor inh = inhibitors of human JMJD2A Tudor domain; Potency, µM (series often up to 114 µM), inactives show at the highest dose activity change, negative = inhibition, most hits filed as inhibitors; AlphaScreen JMJD2A-Tudor / H3K4me3 peptide binding; AID 504339; O75164; 390,000 tested, 4.4% active; also: % is scaled to controls: 0 for no effect and ±100 for the full control effect; nearly all actives have a fitted effect of over 50% in size
G9a inh = G9a (human) methyltransferase inhibition; Q96KQ7; G9a H3K9 monomethylation, AlphaScreen, 2 h; Potency, µM (doses to about 102 µM), inactives show top-dose activity, negative = inhibition, hits mostly inhibitors; 350,000 tested, 8.8% active; AID 504332; also: % is scaled to controls: 0 for no effect and ±100 for the full control effect; nearly all actives have a fitted effect of over 75% in size
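Methyltransferase reactions run at room temperature for 2 h (20 nM enzyme, 500 nM biotin-H3K9 peptide, 20 uM SAM) after a 15 min compound preincubation; product detected by AlphaScreen beads and anti-H3K9me1 antibody.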
Active calls of the source: *; [ ] = remark or other dose. An excerpt weighted towards active compounds, which were near 12% of everything screened. Calls follow the shape of the dose curve; as a rule, active = well fitted curve in the direction sought with a large enough effect; inconclusive = small, poorly fitted or top-dose-only effect, or another doubt; inactive = no such curve, though single readings can be large; an effect the other way counts as inactive or inconclusive. Potency is read from the fitted curve at half-maximal effect.

What do the screens show for `COc1ccc(C2C(C(=O)Nc3cc(C)on3)c3ccccc3C(=O)N2C)cc1` (stereo unspecified)?
L3MBTL1 block: 1%; Sfp inh: 21%; BAZ2B block: -30%; HP1b chromo inh: inconclusive; JMJD2A Tudor inh: -28%[57.1 µM]; G9a inh: inconclusive

How did O=C(NCCCN1CCOCC1)c1ccc2c(=O)n(-c3ccc(F)c(Cl)c3)c(=S)[nH]c2c1 do in these assays?
Sfp inh: -5%; BAZ2B block: -9%; HP1b chromo inh: 3%; JMJD2A Tudor inh: -20%; G9a inh: 40µM*

How did Cc1ccc(S(=O)Cc2ccc(C(=O)NCc3ccc(OC(C)C)cc3)o2)cc1 (stereo unspecified) do in these assays?
BAZ2B block: -12%; HP1b chromo inh: 2%; JMJD2A Tudor inh: -19%; G9a inh: -33%[59 µM]

What do the screens show for `Cc1ccc(NC(=O)COC(=O)C2CC3C=CC2C3)cc1S(=O)(=O)N1CCCCC1` (stereo unspecified)?
L3MBTL1 block: 4%; Sfp inh: 1%; BAZ2B block: 8%; HP1b chromo inh: 9%; JMJD2A Tudor inh: 56µM*; G9a inh: 14%[59 µM]

What do the screens show for `S=c1oc(-c2ccncc2)nn1CCc1ccncc1`?
L3MBTL1 block: -1%[11.4 µM]; Sfp inh: 10%; BAZ2B block: 56µM*; HP1b chromo inh: 40%; JMJD2A Tudor inh: -19%; G9a inh: 3%[12.7 µM]

What do the screens show for `C[C@@H](NC(=O)CN(c1ccccc1)S(=O)(=O)N(C)C)c1ccccc1`?
BAZ2B block: 2%; HP1b chromo inh: 42%; JMJD2A Tudor inh: -4%; G9a inh: 6%[59 µM]

How did O=C(Nc1ccc(Br)cc1)C1CCN(S(=O)(=O)c2cccc3nsnc23)CC1 do in these assays?
HP1b chromo inh: 21%; JMJD2A Tudor inh: -14%; G9a inh: -3%[59 µM]

Results for CCc1ccccc1Nc1cc(C(=O)NC(C)c2ccccc2)c2ccccc2n1 (stereo unspecified) ?
HP1b chromo inh: 56%; JMJD2A Tudor inh: 2%; G9a inh: 15%[59 µM]

Results for Cc1ccc2c(C)cc(=S)[nH]c2c1 ?
L3MBTL1 block: 4%; Sfp inh: 6%; BAZ2B block: -18%; HP1b chromo inh: 33%; JMJD2A Tudor inh: 0%; G9a inh: 50µM*

How did Cc1ccc(C(=O)Nc2ccc(N3CCN(C)CC3)cc2)cc1C do in these assays?
L3MBTL1 block: -8%; Sfp inh: 8%; BAZ2B block: -37%; HP1b chromo inh: 4%; JMJD2A Tudor inh: -26%; G9a inh: 71µM*

Results for Cc1cc(NC(=O)/C=C/c2ccccc2Cl)no1 ?
L3MBTL1 block: 12%; Sfp inh: 13%; BAZ2B block: 5%; HP1b chromo inh: 16%; JMJD2A Tudor inh: -22%; G9a inh: -11%[59 µM]

What do the screens show for `Cc1cccc(OCCOCCN2CCOCC2)c1C`?
Sfp inh: 15%; BAZ2B block: -2%; HP1b chromo inh: 8%; JMJD2A Tudor inh: -6%; G9a inh: 7%[12.7 µM]

How did COc1ccc2[nH]cc(C(=O)CNc3nc(C)cs3)c2c1 do in these assays?
L3MBTL1 block: -5%; Sfp inh: -8%; BAZ2B block: 50µM*; HP1b chromo inh: -1%; JMJD2A Tudor inh: -5%[11.4 µM]; G9a inh: inconclusive

What do the screens show for `COc1cccc(/C=N/NC(=O)c2cnccn2)c1OC`?
L3MBTL1 block: 1%; Sfp inh: 3%; BAZ2B block: -4%; HP1b chromo inh: 18%; JMJD2A Tudor inh: 20µM*; G9a inh: 7%

Results for CCc1ccc(C(=O)NC(=S)Nc2ccc3c(c2)OCCO3)cc1 ?
L3MBTL1 block: -14%; Sfp inh: inconclusive; BAZ2B block: inconclusive; HP1b chromo inh: inconclusive; JMJD2A Tudor inh: inconclusive; G9a inh: inconclusive

From PubChem
